PubChem BioAssay AID624330 (Southern Research Specialized Biocontainment Screening …, 2012)
Out of some 340,000 compounds screened, about 2,100 (0.62%) were called active.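 How the source made its calls: active means first-screen hits whose inhibition reached a set limit at any dose in the follow-up dose series; inconclusive means inhibition above the set first-screen limit but never retested; inactive means the rest.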 Only a sample is shown. Entries with a potency or affinity are not part of this list.

What follows are molecules tested against Rac GTPase-activating protein 1 (Homo sapiens) (UniProt Q9H0H5) (assay: blockers of MgcRacGAP-driven Rac1 GTP hydrolysis – biochemical, ADP Hunter fluorescence, primary and confirmatory, confirmation (AID 624330;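 further: fluorescence reports GDP produced by GAP-driven GTP hydrolysis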)). Conditions: MgcRacGAP-stimulated Rac1 GTP hydrolysis, at 30 µM, active compounds read high, GST-tagged Rac1 F28L mutant substrate.
Chain of Rac GTPase-activating protein 1 (Homo sapiens) (Q9H0H5 whole entry, looked up): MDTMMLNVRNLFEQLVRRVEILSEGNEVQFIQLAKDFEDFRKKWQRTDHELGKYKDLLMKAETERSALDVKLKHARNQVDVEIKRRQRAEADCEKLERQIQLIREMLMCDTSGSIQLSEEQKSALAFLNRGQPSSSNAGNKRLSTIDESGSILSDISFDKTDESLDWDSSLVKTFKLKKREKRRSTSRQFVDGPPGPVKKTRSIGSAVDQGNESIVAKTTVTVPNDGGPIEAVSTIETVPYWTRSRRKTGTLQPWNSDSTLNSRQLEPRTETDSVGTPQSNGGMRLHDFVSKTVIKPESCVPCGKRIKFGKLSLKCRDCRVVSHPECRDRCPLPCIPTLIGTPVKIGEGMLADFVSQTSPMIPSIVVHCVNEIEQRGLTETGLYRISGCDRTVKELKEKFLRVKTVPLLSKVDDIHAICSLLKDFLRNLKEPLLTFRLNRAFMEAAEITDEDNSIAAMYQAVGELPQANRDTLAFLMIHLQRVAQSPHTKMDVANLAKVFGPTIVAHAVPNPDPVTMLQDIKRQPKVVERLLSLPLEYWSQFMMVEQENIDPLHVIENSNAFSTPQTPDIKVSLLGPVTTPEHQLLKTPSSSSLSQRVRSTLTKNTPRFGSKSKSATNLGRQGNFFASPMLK

inhibition, inactive:
CC(C)C[C@H]1CN([C@@H](Cc2ccc(O)cc2)CN2CCC[C@@H]2CN2C(=O)C(=O)NC[C@@H]2Cc2ccccc2)C(=O)C(=O)N1CC1CCCCCC1 10.4%, O=C(CNC(=O)c1ccco1)NCc1ccc2c(c1)OCO2 3.26%, C=CCn1c(-c2ccc(Cl)cc2)cnc1SC(C)C(N)=O (centres undefined) 13.8%, CCOc1cc(N2CCOCC2)c(OCC)cc1NC(=O)c1ccc2ncsc2c1 9.53%, Cn1c(=O)c2[nH]c(Cc3cccc(O)c3)nc2n(C)c1=O -6.27%, O=C(Nc1ccc2c(c1)OCO2)O[C@@H]1C[C@H]2CCC(=O)N3CC[C@@H](C1)[C@@H]23 5.22%, COc1ccc(CN2CCNC(=O)C2CC(=O)NCCc2nc(C)c3c(n2)CCC3)cc1C (centres undefined) 3.36%, COc1ccc(N)cc1NC(=O)CN1CCCC1 30%, CCCCOc1ccc(NC(=O)CN2CCN(Cc3ccccc3)CC2)cc1 2.92%, Cc1ccc(N)cc1NC(=O)CN1CCOCC1 9.26%, CCCCOc1ccc(NC(=O)CN2CCN(C(=O)OCC)CC2)cc1 23.5%, CCOC(=O)N1CCN(CC(=O)Nc2ccc(C)c(Br)c2)CC1 19.6%, Cc1ccc(NC(=O)CCN2CCN(CCO)CC2)cc1Br 7.64%, CCOc1ccccc1NC(=O)CSC1=NN2CCCC(=O)N=C2S1 4.37%, O=C(Cc1nnc(NC(=O)Nc2ccccc2)s1)NCc1ccccc1 11.4%, O=C(Cc1ccccc1)NCCSCc1ccccc1 10.9%, CC(=O)NS(=O)(=O)c1ccc(NC(=O)c2cccc3ccccc23)cc1 5.73%, COC(=O)c1ccccc1NC(=O)c1cc(-c2ccc(C)cc2)on1 -6.22%, N#CCCN1CCN(C(=S)c2ccc(-c3cccc(Cl)c3)o2)CC1 6.88%, Cc1ccc(N=c2ssnc2Cl)cc1 9.47%, Clc1nssc1=Nc1nncs1 20.4%, CCCCCCCNC(=O)C1(CC2CC(c3ccccc3)=NO2)CCN(C(=O)c2ccccc2)CC1 (centres undefined) 7.41%, O=C(Cc1cccc(C(F)(F)F)c1)N1CCCC1 1.4%, COc1ccc(Br)cc1/C=N/NC(=O)CN1CCN(Cc2ccccc2)CC1 2.09%, COc1ccc(C(=O)N/C(=C\c2cn(S(=O)(=O)N(C)C)c3ccccc23)C(=O)N2CCCC2)cc1 12%, CCOc1cc(/C=N/n2nnnc2N)ccc1OCc1c(C)no[n+]1[O-] 7.97%, O=C(/C=C/c1ccccc1)NC(=O)c1ccccc1O 11.1%, O=C(/C=C/c1ccc(Br)cc1)NC(=O)c1ccccc1O 0.42%, CCN(CC)C(=O)c1[nH]cnc1C(=O)N[C@@H](CC(C)C)C(=O)OC(C)(C)C 8.38%, COc1ccc(C(=O)CC2OC(=O)c3c2ccc(OC)c3OC)cc1 (centres undefined) -2.86%, COc1ccc2c(c1OC)C(=O)OC2CC(=O)c1ccc(O)cc1 (centres undefined) 12.6%, COc1cc(S(=O)(=O)N2CCCCC2)ccc1NC(=O)c1ccncc1 4.39%, O=C(NCc1ccccc1)c1n[nH]nc1-c1ccccc1O -8.5%, Nc1nc(N)c(N=Nc2ccccc2)c(=O)[nH]1 2.34%, Nc1nc(N)c(N=Nc2ccc(C(=O)O)cc2)c(N)n1 -11.2%, C[C@H](CO)N1C[C@H](C)[C@@H](CN(C)S(C)(=O)=O)Oc2ccc(NC(=O)CCN3CCOCC3)cc2C1=O 3.2%, CCOc1cc(/C=N/Nc2nc(N3CCCC3)nc(N3CCCC3)n2)ccc1O 26.7%, O=[N+]([O-])c1cc(/C=N/Nc2nc(N3CCCCC3)nc(N3CCCCC3)n2)ccc1O 9.9%, C(=N\Nc1nc(N2CCCC2)nc(N2CCCC2)n1)/c1ccncc1 -2.52%, COc1ccc(/C=N/Nc2nc(N3CCCCC3)nc(N3CCCCC3)n2)cc1[N+](=O)[O-] -0.88%, CCOc1ccc(/C=N/Nc2nc(N3CCCC3)nc(N3CCCC3)n2)cc1OC 3.96%, COc1ccc(/C=N/Nc2nc(N3CCCC3)nc(N3CCCC3)n2)cc1 3.1%, Cn1c(=O)c2ncn(CC(=O)NCCOCc3ccccc3Cl)c2n(C)c1=O 0.57%, O=C(CS(=O)CC(=O)Nc1cccnc1)Nc1ccc(F)cc1 (centres undefined) 5.58%, CCOc1ccccc1/C=C(\C#N)C(=O)Nc1cccc(C(=O)O)c1 -4.51%, CCCCN(C(=O)C1CCN(C(=O)c2ccccc2C)CC1)c1c(N)n(CCCC)c(=O)[nH]c1=O 4%, O=C(O)COCC(=O)Nc1ccc2c(c1)ncn2CCc1ccccc1 2.87%, NC(=O)c1ccc(NC(=O)c2cncn2-c2ccccc2)cc1 1.08%, CC(C)(C)C1CCC(=O)N(CCOc2ccccc2)CC1 (centres undefined) 5.11%, CCN(c1ccccc1)S(=O)(=O)c1ccc(N2CCN(c3ccc(OC)cc3)CC2)nc1 4.13%, CCN(c1ccccc1)S(=O)(=O)c1ccc(N2CCN(c3ccccc3O)CC2)nc1 5.54%, CN1/C(=C\C(=O)c2cccc([N+](=O)[O-])c2)Sc2ccccc21 10.8%, CSCCC(NC(=O)c1ccc([N+](=O)[O-])cc1Cl)C(=O)OCC(=O)NC(=O)CN1CCCC1=O (centres undefined) -5.24%, CCOc1ccc(CN2CCN(S(=O)(=O)c3ccc(NC(C)=O)cc3)CC2)cc1OC 10.5%, CCOc1ccc(S(=O)(=O)N2CCN(Cc3ccccc3)CC2)cc1 -12%, Cc1ccc(S(=O)(=O)NCCC(=O)N2CCN(c3ccccc3)CC2)cc1C -2.5%, O=C(COC(=O)Cn1cnc2ccccc21)NCCCc1ccccc1 0.48%, O=C(CNCc1cccc(Cl)c1)N1CCc2ccccc2C1 30.6%, O=C(CNCc1ccc(Cl)cc1)N1CCc2ccccc2C1 25.8%
